Our source for the growth inhibition values is PubChem BioAssay (NCI).

The panel holds about 79,000 compounds, 15% with a hit somewhere; the sample as a whole holds those more often. Unmarked numbers belong to inactive results. Calls of active or inactive are those of the source. Cut-off read from the data, not from the text of the source: active = growth inhibition above about 70%; inactive = the rest.

A short description of the assay: NCI Yeast Anticancer Drug Screen. Data for the mec2-1 strain (AID 157). Particulars: S. cerevisiae mec2-1 strain, at 50.0 µM, stronger effect = higher value. How it is done:
Growth inhibition of yeast strains with defined genetic alterations is measured as a screen for potential anti-cancer activity. Selected strains with alterations in DNA damage repair or cell cycle control were exposed to compounds and growth inhibition was measured relative to vehicle treated controls. The strain used in this assay is mec2-1
Regarding `c1ccc(N2CCN(c3ccccc3)CC2)cc1`, the growth inhibition is -8.35%.
As for `NP(=O)(Oc1cccc2c(OP(N)(=O)N(CCCl)CCCl)cccc12)N(CCCl)CCCl` (stereo not given), the figure is -3.65%; as for `O=C1/C(=C\c2ccccc2)C2OCC=C3CN4CCC56c7ccccc7N1C5C2C3CC46` (stereo not given), -33.1%.
As for `[CH3][Sb]1([Cl])[CH2]CCC[CH2]1`, the figure is 32.9%; as for `[C-]#[O+].[C-]#[O+].[C-]#[O+].[C-]#[O+].[C-]#[O+].[CH3][Sn]([Cl])[c]1ccccc1.[Mn]`, 96.5% (active).
Under `Cc1ccc(NC(=O)C(=O)C2C(=O)NC(=O)NC2=O)c(C)c1` stands 9.75%.
`CC(=O)C(C)(C)C`: the growth inhibition was -1.45%.
In the case of `COc1ccc2c(c[n+](C)c3c4cc5c(cc4ccc23)OCO5)c1OC`, the growth inhibition is -6.25%.
For the compound `O=C(NCC(O)CO)c1c([N+](=O)[O-])ccc(N(CCCl)CCCl)c1[N+](=O)[O-]` (stereo not given), the growth inhibition was -9.85%.
For the compound `OCCNC1CCCCC1`, the growth inhibition is -1.65%.
In the case of `CNC(=O)N1CN(c2ccccc2)C2(CCN(CCCC3(c4ccc(F)cc4)OCCO3)CC2)C1=O`, the growth inhibition is -9.5%.
Take `Cc1ccc(P(=O)(O)O)cc1`: the growth inhibition was -15.9%.
`CCCCC(CC)COP(OCC(CC)CCCC)OCC(CC)CCCC` (stereo not given): the growth inhibition was -14.4%.
As for `CCC(Cl)COP(=O)(OCC(Cl)CC)C(CC)OP(=S)(OCC(Cl)CC)OCC(Cl)CC` (stereo not given), the figure is 11.3%; as for `CCCCCCCCCCC(O)[C@H]1CCC(C2CC[C@H]([C@H](O)CCCCCCCCCCC(O)CC3=CC(C)OC3=O)O2)O1` (stereo not given in full), -5.15%.
Consider `NNC(=S)N/N=C(\C(=O)Nc1cccc(O)c1)C1C(=O)NC(=S)NC1=O`, for which the growth inhibition is -10.6%.
As for `CC(O)C[As](=O)(O)c1cccc(Cl)c1` (stereo not given), the figure is 33.9%.
For the compound `NC(=O)CCl`, the growth inhibition was -0.8%.
Under `O=C1NC(=O)C(F)(n2cc(F)c(=O)[nH]c2=O)C(O)N1` (stereo not given) stands -31.3%.
Under `C/C=C/C(=O)[O-].C/C=C/C(=O)[O-].N.N.N.N.[Co+3].[O-][Cl+3]([O-])([O-])[O-]` stands -2.7%; under `O=C1C=CC2(C=C1)CCN=c1c(O)c3c(c(O)c12)=NC=N3`, 7.55%; under `Cn1cc(C(=O)C[n+]2ccccc2)c2ccccc21`, -0.45%.
As for `N.N.N.N.O=N[O-].O=N[O-].[Cl-].[Co+3]`, the figure is 16.1%; as for `CCN(CC)[P+](C1=C(Cl)C(=O)C(Cl)=C(Cl)C1=O)(N(CC)CC)N(CC)CC`, -12%; as for `O=C(c1ccccc1)P(C(=O)c1ccccc1)C(=O)c1ccccc1`, -5.7%.
As for `CCCCCCCCCCCCCCCC[As](=O)(O)CCCCCCCCCCCCCCCC`, the growth inhibition was 13.7%.
As for `COc1ccc(C(=O)O)cc1[N+](=O)[O-]` (tested in a mixture with another compound), the figure is 4.45%.
As to `O=C(CCBr)Nc1ccc(Cl)cc1C(=O)c1ccccc1`, the growth inhibition was 5.5%.
Under `CCCC(OP(=S)(OCC)OCC)c1ccc(Cl)cc1` (stereo not given) stands -1.5%; under `Cc1cccc(Cl)c1OP(=O)(Oc1c(C)cccc1Cl)Oc1c(C)cccc1Cl`, -7.8%.
Under `CC1=C(C)C(=O)O[C@@H]([C@](C)(O)[C@]2(O)CC[C@@]3(O)[C@@H]4C[C@H]5O[C@]56CC=CC(=O)[C@]6(C)[C@H]4CC[C@]23C)C1` stands 64.7%.
As for `CCCCOP(=O)(O)OCCCC.[V]`, the figure is -1.55%.
As for `COC1OCC(N=[N+]=[N-])C(OC)C1O` (stereo not given), the growth inhibition is -12.4%.
With `Cc1ccc([Se][Se]c2ccc(C)cc2)cc1`, the growth inhibition was 10.7%.
As for `Cc1ccc(S(=O)(=O)OCCN2CC2)cc1`, the growth inhibition is -12.2%.
As to `O=S(=O)(c1ccccc1)N1CC1CI` (stereo not given), the growth inhibition is 2.7%.
As for `CC(C)(Br)[N+](=O)[O-]`, the growth inhibition was -3.55%.
Under `CCCCCCCCCCCCCCCCS(=O)(=O)c1ccc(S(=O)(=O)F)cc1NC(=O)C(F)(F)F` stands -9.9%; under `C[Si](C)(C)CS(=O)[O-].[C-]#[O+].[C-]#[O+].[Fe+6].[c-]1[c-][c-][cH-][c-]1`, 8.8%.
Regarding `O=P(Nc1ccc2ccccc2c1)(Nc1ccc2ccccc2c1)N(CCCl)CCCl`, the growth inhibition was -3.5%.
